Assay [1] in a line: qHTS for small molecule inhibitors of Yes1 kinase: Counter Assay (AID 686950).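 Also: no kinase present so only ADP-Glo detection of a fixed ADP amount is tested; luminescence from ADP-Glo reporting ADP in a fixed ATP and ADP mixture; series mostly up to about 77 µM; 0% = DMSO wells with ATP plus ADP and -100% = ATP-only wells without ADP.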 A digest of the protocol:
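ADP-Glo luminescence read after a 60 min room-temperature incubation of compound with an ATP/ADP mix (0.08 mM/0.02 mM) and no kinase, following a 20 min compound preincubation. Signal scaled between ATP+ADP (max) and 0.1 mM ATP-only (min) wells; Tris pH 7.5, Mg2+, DTT.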
A general note: qHTS replaces the single test concentration by a dilution series.

For assay [2], the target named is Tyrosine-protein kinase Yes (Homo sapiens) (UniProt P07947). As to the kind of experiment: qHTS for small molecule inhibitors of Yes1 kinase: Primary Screen (AID 686947). Also: potency is read from the fitted curve at half-maximal effect; nearly all actives have a fitted effect of over 60% in size. In a few lines: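 ADP-Glo luminescence reports ADP formed by 4 nM Yes1 phosphorylating poly(E4Y) (0.3 mg/mL) with 0.1 mM ATP for 60 min at room temperature, following 20 min compound preincubation; normalised between DMSO wells with and without enzyme.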
Tyrosine-protein kinase Yes (Homo sapiens), sequence (P07947 whole entry, looked up): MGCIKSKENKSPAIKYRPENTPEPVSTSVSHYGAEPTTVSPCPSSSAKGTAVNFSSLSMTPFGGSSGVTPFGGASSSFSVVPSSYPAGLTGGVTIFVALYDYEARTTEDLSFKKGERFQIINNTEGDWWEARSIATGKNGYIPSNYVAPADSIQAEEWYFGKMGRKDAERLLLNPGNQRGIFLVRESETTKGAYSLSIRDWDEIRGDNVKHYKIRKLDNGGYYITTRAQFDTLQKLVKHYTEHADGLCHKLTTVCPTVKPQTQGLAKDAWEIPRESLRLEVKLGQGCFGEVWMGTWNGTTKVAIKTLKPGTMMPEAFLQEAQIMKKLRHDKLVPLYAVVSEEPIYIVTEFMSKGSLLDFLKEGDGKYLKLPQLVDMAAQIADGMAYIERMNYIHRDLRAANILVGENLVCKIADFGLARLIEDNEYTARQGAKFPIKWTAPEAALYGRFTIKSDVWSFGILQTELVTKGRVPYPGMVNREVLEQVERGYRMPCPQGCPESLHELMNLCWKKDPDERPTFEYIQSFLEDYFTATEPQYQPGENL

The target of assay [3] is Bifunctional 3'-5' exonuclease/ATP-dependent helicase WRN (Homo sapiens) (UniProt Q14191). Nature of the assay: qHTS for Inhibitors of WRN Helicase: Confirmatory Assay for Cherry-picked Compounds. (AID 720497). Also: potency is read from the fitted curve at half-maximal effect; nearly all actives have a fitted effect of over 65% in size. A digest of the protocol:
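Kinetic fluorescence helicase read-out (525 nm excitation, 598 nm emission) on a forked duplex substrate at 100 nM with 2 mM ATP. Enzyme: 20 nM WRN, exposed to compound for 15 min at room temperature. Responses normalized to buffer-only and positive-control wells.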

Assay [4] in a line: qHTS for Inhibitors of WRN Helicase: Thiazole Orange DNA Binding Counterscreen (AID 720499).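 Also: drop in dye fluorescence marks compound binding to DNA; nearly all actives have a fitted effect of over 60% in size.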 Also: potency is read from the fitted curve at half-maximal effect. In a few lines:
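Mixture of 100 nM thiazole orange and 50 nM unlabeled DNA exposed to compound 15 min at room temperature. Dye displacement monitored by 480/530 nm fluorescence, identifying nonspecific DNA binders.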

The target in assay [5] is RecQ-like DNA helicase BLM (Homo sapiens) (UniProt P54132). As to the kind of experiment: qHTS for Inhibitors of WRN Helicase: BLM Helicase Counterscreen for WRN Inhibitors (AID 720503). Also: nearly all actives have a fitted effect of over 60% in size. Also: potency is read from the fitted curve at half-maximal effect. In a few lines:
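BLM (1 nM) was preincubated with compounds for 15 min at room temperature in Tris-HCl pH 8.0, 50 mM NaCl, 2 mM MgCl2 buffer. Unwinding started with 100 nM DNA and 2 mM ATP (final); red fluorescence was read twice, 15 min apart.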

The target in assay [6] is DNA polymerase eta (Homo sapiens) (UniProt Q9Y253). Nature of the assay: qHTS for Inhibitors of Polymerase Eta: Confirmatory Assay for Cherry-picked Compounds (AID 720502). Also: potency is read from the fitted curve at half-maximal effect. Conditions: Pol eta primer extension, TAMRA/BHQ fluorescence, 10 min. A digest of the protocol: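 Readout: TAMRA dequenching, ex 525/em 598 nm, read at 0 and 10 min. Enzyme: 10 nM human Pol eta, preincubated with compound 15 min RT. Substrate: 50 nM final annealed primer/reporter/template duplex.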

Assay [7] concerns the target Flap endonuclease 1 (Homo sapiens) (UniProt P39748). As to the kind of experiment: qHTS Assay for the Inhibitors of FEN1: Confirmatory Assay for Cherry-picked Compounds (AID 720498). Also: potency is read from the fitted curve at half-maximal effect; nearly all actives have a fitted effect of over 60% in size. Conditions: FEN1 flap cleavage, TAMRA/BHQ2 fluorogenic DNA substrate. A digest of the protocol: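 Human FEN1 (10 nM reagent) was preincubated with compounds for 15 min at room temperature, then 50 nM final double-flap DNA substrate (5'-TAMRA flap, BHQ-2 quencher strand) was added. Fluorescence (ex 525/em 598 nm) was read at 0 and 15 min.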

Assay [8] deals with DNA polymerase iota (Homo sapiens) (UniProt Q9UNA4). As to the kind of experiment: qHTS for Inhibitors of Polymerase Iota: Confirmatory Assay for Cherry-picked Compounds (AID 720496). Also: potency is read from the fitted curve at half-maximal effect. Conditions: Pol iota primer extension, TAMRA/BHQ fluorescence. A digest of the protocol:
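Kinetic fluorescence, 0 → 10 min, ex 525/em 598 nm. Pol iota 10 nM, 15 min RT preincubation with compound, then 50 nM (final) TAMRA/BHQ-2 primer-template substrate.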

Assay [9] can be described thus: qHTS Assay for Identifying Gametocytocidal Compounds (AID 743244).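 Also: % is scaled to controls: 0 for no effect and ±100 for the full control effect; actives lower the fluorescent signal which means gametocytes are killed.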 The following applies: P. falciparum 3D7 stage III-V gametocytes, alamarBlue, 72 h; active compounds read low. In a few lines:
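Stage III–V gametocytes of P. falciparum 3D7 were seeded at 20,000 cells/well onto pre-dispensed compounds. After 72 h, 37 °C, 5% CO2, alamarBlue was added for another 24 h.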

In PubChem BioAssay (NCATS) one finds outcome, Potency and max response data, which are given here for 26 molecules.

Where “and” joins values, the source holds several entries; their conditions need not be identical. Identical values can stand only once. A number with no mark means an inactive call. Results filed as inconclusive are left out. The list shows a part of the results. Calls of active or inactive are those of the source. Calls follow the shape of the dose curve; as a rule, active = well fitted curve in the direction sought with a large enough effect; inconclusive = small, poorly fitted or top-dose-only effect, or another doubt; inactive = no such curve, though single readings can be large; an effect the other way counts as inactive or inconclusive.

RecQ-like DNA helicase BLM (Homo sapiens), sequence (P54132 whole entry, looked up): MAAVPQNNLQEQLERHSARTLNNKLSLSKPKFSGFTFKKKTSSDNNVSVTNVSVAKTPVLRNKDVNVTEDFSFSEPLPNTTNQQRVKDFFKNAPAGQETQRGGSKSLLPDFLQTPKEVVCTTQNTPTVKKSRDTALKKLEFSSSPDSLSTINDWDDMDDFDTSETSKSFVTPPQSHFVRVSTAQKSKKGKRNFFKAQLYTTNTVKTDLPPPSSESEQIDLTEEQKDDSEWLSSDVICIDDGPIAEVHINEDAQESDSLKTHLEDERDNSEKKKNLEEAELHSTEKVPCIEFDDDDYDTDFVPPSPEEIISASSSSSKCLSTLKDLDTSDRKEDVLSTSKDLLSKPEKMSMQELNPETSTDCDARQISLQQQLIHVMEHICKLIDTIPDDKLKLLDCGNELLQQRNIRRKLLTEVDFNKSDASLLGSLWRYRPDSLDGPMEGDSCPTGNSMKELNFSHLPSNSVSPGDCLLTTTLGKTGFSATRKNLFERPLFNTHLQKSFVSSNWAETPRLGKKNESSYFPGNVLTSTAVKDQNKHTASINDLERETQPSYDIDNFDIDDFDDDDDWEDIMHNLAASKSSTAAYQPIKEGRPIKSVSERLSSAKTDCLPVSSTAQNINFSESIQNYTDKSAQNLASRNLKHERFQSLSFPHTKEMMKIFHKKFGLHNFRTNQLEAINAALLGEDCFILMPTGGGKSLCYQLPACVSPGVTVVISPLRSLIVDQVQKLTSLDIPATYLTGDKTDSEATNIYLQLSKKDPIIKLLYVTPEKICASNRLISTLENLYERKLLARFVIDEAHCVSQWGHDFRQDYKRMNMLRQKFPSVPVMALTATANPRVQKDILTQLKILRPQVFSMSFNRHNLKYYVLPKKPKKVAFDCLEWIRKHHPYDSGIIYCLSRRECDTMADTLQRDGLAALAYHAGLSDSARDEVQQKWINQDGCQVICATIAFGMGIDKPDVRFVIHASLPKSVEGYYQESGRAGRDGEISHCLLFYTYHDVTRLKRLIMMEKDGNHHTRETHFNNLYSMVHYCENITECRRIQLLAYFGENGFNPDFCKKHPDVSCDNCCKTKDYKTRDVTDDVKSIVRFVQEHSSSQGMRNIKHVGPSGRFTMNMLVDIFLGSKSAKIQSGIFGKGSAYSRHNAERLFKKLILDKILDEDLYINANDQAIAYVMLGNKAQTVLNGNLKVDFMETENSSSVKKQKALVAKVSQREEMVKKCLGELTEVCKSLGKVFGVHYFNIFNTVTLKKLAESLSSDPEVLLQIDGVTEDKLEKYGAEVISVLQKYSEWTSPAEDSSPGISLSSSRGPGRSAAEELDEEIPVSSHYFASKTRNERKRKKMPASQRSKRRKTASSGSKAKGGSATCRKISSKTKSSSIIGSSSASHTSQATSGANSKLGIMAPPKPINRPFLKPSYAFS
Bifunctional 3'-5' exonuclease/ATP-dependent helicase WRN (Homo sapiens), sequence (Q14191 whole entry, looked up): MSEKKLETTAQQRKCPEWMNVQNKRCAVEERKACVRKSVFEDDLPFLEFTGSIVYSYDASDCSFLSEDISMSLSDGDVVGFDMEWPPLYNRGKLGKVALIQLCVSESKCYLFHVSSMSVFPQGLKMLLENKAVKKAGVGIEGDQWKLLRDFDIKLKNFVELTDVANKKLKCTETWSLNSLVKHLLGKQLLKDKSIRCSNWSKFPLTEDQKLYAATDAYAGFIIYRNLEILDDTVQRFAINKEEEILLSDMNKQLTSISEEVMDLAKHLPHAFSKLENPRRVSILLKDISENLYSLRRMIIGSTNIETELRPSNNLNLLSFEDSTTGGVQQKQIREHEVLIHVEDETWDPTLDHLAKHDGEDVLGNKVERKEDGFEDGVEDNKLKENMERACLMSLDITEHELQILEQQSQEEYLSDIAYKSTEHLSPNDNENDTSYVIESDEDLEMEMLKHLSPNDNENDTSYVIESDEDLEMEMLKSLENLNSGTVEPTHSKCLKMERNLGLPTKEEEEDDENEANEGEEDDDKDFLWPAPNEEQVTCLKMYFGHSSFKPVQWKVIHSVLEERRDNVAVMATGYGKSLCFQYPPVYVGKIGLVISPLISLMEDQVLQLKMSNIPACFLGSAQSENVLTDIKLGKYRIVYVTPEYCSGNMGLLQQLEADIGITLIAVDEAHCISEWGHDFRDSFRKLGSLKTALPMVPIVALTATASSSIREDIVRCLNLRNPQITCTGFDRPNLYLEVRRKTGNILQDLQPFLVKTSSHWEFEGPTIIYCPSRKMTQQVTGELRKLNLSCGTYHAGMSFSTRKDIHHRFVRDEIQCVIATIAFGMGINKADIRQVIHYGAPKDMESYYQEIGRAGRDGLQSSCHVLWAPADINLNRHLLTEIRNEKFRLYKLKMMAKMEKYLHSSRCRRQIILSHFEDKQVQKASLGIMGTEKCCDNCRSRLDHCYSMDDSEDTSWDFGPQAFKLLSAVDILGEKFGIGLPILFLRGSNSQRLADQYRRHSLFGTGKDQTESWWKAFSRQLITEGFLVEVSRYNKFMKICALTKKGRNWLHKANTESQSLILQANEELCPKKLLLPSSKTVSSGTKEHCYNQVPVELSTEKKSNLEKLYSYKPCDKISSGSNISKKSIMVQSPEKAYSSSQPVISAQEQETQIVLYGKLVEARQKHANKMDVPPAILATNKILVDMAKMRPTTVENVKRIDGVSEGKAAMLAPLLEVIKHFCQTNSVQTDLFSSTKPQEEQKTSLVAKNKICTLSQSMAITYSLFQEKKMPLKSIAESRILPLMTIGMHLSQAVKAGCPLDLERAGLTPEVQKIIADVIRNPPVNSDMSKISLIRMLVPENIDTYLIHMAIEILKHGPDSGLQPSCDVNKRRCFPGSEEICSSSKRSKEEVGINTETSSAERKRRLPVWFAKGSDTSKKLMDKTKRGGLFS
Flap endonuclease 1 (Homo sapiens), sequence (P39748 whole entry, looked up): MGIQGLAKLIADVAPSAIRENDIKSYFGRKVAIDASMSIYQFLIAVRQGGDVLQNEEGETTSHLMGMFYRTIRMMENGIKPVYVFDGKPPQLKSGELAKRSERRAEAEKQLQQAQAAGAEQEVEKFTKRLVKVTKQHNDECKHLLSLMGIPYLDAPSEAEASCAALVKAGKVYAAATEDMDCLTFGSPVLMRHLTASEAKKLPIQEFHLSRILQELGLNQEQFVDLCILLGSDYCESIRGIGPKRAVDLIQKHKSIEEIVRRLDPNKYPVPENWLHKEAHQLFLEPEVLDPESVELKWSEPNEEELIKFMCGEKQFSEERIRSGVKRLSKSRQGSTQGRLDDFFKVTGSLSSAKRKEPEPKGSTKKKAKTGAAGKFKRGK
DNA polymerase iota (Homo sapiens), sequence (Q9UNA4 whole entry, looked up): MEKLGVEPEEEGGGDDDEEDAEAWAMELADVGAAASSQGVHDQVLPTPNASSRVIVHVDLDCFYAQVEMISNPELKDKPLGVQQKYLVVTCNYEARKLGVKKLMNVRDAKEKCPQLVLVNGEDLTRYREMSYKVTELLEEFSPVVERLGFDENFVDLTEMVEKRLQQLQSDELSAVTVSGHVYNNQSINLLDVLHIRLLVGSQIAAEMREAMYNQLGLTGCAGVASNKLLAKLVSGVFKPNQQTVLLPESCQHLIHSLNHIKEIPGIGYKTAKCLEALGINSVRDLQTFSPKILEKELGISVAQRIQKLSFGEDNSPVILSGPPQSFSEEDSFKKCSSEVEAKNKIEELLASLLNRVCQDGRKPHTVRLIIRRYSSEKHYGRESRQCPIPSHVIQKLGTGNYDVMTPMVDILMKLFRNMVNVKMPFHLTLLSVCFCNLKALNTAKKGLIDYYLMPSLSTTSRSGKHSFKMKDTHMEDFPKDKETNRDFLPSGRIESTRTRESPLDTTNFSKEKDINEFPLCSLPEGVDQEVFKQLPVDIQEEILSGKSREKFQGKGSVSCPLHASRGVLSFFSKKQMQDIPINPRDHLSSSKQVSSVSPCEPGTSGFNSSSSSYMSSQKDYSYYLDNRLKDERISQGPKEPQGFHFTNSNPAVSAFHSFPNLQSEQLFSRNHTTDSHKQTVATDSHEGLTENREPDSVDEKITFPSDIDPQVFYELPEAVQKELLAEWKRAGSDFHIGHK

In the case of `Cc1cc(-c2ccco2)cc(C)c1C=Cc1cncc(-c2nn[nH]n2)c1`, the outcome in assay [1] was inactive. Turning to `COc1cc2ncn(-c3cc(OC(C)c4ccccc4Cl)c(C(N)=O)s3)c2cc1OC` (stereo not drawn), the Potency in assay [2] was 2.92 µM (active) and 733 nM (active). In [1], the molecule was classed as inactive. For the molecule `CCn1c(-c2nonc2N)nc2cncc(C(=O)NCCNC)c21`, in [2], the Potency is 1300 nM (active). For the same molecule, the outcome in [1] was inactive.

As for `CCn1c(-c2nonc2N)nc2c(C#CC(C)(C)O)nc(OC(CN)c3ccccc3)cc21` (stereo not drawn), the Potency in assay [2] is 654 nM (active). Moreover, the call in [1] was inactive. Turning to `NS(=O)(=O)c1ccc(Nc2cc(-c3ccc(O)c(F)c3)[nH]n2)cc1`, the molecule was classed as inactive in [1]. As to `CCn1c(-c2nonc2N)nc2ccncc21`, the molecule was called inactive in assay [1]. The same measure, in the same setting: the value for `CC(C)(C)c1ccc(Oc2nccc(-c3c(-c4ccc(F)cc4)ncn3C3CCNCC3)n2)cc1` was “inactive”; that for `O=C(O)c1ccc(Oc2nccc(-c3c(-c4ccc(F)cc4)ncn3C3CCNCC3)n2)cc1` was “inactive”.

Turning to `Cc1ccc(-c2cc3c(NC(=O)C4CC4)ncnc3o2)cc1`, the Potency in assay [2] is 733 nM (active). Further, in assay [1], the result was inactive. Consider `Fc1cccc(COc2ccc(Nc3ncnc4cc(-c5ccc[nH]5)sc34)cc2Cl)c1`, for which, in [1], the outcome was inactive.

Regarding `CC(=Nc1ccc(S(N)(=O)=O)cc1)c1c(O)[nH]c2ccccc12`, the molecule was called inactive in [1].

For the molecule `CCN1CCC(CC(=O)Nc2n[nH]c3nnc(-c4cccc(F)c4F)cc23)CC1`, the result in [1] was inactive. The same measure, in the same setting: to `NC(=O)c1sc(-n2cnc3ccc(C(F)(F)F)cc32)cc1OCc1ccccc1Br` belongs “inactive”; to `O=C1NC(=O)C(c2ccc(Cl)cc2)=C1Nc1ccc(Cl)c(C(=O)O)c1`, “inactive”. With `COc1ccc(Cl)cc1NC(=O)CCS(=O)(=O)c1ccc(Br)cc1`, the Potency in assay [3] was 21.5 µM (active); in assay [5] it was 4.82 µM (active). Besides, the Potency result in assay [4] was “inactive”. Turning to `Cc1c(CC(=O)N2CCN(C(=O)C3COc4ccccc4O3)CC2)c(=O)oc2c(O)c(O)ccc12` (stereo not drawn), the Potency in assay [3] was 2.41 µM (active); in assay [5], 1.52 µM (active). In addition, the Potency entry in [4] was “inactive”. In the case of `O=C(CSc1nc2ccccc2c(=O)[nH]1)Nc1nc(-c2ccc(Br)cc2)cs1`, the Potency in assay [6] is 75.7 µM (active).

With `CCOc1ccccc1C(=O)NCc1ccco1`, the Potency result in [4] is “inactive”. Besides, the Potency in assay [5] is 19.2 µM (active).

On to `CCN(CC)c1ccc2cc(C(N)=O)/c(=N\NC(=O)c3ccncc3)oc2c1`, for which the Potency in [7] is 33.8 µM (active). Turning to `c1ccc2cc3c(NCCN4CCOCC4)ccnc3cc2c1`, the Potency in [7] is 37.9 µM (active). As for `COc1nc(N=C(N)N)nc2c(C)cccc12`, the Potency in assay [7] is 33.8 µM (active). In the case of `CCN(c1ccc(Cl)cc1)S(=O)(=O)c1nnc(NC(=O)c2ccco2)s1`, the Potency in assay [8] was 75.2 µM (active). Turning to `CCCCCCCCCCCCCCCC(=O)O[C@@H]1[C@@H](O)[C@@H](O)[C@@H]([C@H](NC(=O)[C@@H]2C[C@@H](CCC)CN2C)[C@H](C)Cl)O[C@@H]1SC`, the max response in assay [9] was -16.5%. As for `CCN(CC)CCOc1ccc2c(c1)C(=NNC(=O)c1ccccn1)c1cc(OCCN(CC)CC)ccc1-2`, the Potency in assay [3] is 13.6 µM (active); in [4], 2.15 µM (active). The Potency result in assay [5] is “inactive”.

Turning to `Cc1ccc(NC(=O)c2cc(-c3ccc(C)o3)nc3ccccc23)nc1`, the Potency in [6] is 75.7 µM (active).

In the case of `COc1ccc2[nH]c3c(C)c4cc[n+](C)cc4c(C)c3c2c1`, the Potency is 2.99 µM (active) in assay [8] and 1.35 µM (active) in assay [7].
